The whole screen tested about 310,000 compounds, of which about 1,500 (0.48%) were called active. The sample holds actives, similar compounds and a random draw of the others, so the mix is not that of the screen.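 How the source made its calls: active means initial fluorescence not abnormally high and integrated response B-score, plate-corrected, over 3 SD above library mean; inactive means the rest.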
Each compound was assayed against High affinity choline transporter 1 (Homo sapiens) (UniProt Q9GZV3) (assay: allosteric activators of human choline transporter – cell-based, membrane potential dye, choline EC20, primary screen (AID 488977)). Conditions: CHT-expressing cells, at 10 µM, LV-AA mutant CHT in HEK293 cells; stronger effect = higher value.
High affinity choline transporter 1 (Homo sapiens), sequence (Q9GZV3 whole entry, looked up): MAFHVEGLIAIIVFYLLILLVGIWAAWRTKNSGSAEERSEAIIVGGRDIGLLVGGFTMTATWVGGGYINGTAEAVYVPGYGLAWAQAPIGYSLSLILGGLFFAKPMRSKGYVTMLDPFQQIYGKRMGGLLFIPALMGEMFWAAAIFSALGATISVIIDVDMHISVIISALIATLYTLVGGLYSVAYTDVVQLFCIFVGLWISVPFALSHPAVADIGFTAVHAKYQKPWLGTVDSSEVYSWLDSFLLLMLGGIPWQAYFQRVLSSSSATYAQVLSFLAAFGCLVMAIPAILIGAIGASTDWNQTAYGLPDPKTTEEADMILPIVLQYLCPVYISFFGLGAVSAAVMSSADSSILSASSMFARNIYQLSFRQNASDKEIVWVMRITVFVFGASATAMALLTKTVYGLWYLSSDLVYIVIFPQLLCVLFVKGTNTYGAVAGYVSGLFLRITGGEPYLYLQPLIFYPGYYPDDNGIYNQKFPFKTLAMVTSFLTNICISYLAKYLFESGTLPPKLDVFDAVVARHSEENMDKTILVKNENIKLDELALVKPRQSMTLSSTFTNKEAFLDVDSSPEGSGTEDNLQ

Row | Compound | B-score
1 | CCOc1ccc(C2c3[nH]c4ccccc4c3CCN2Cc2cccn2-c2ncccn2)cc1 (configuration not stated) | 6.79 (active)
2 | CCCCn1c(N)c(N(CCC(C)C)C(=O)c2ccc(COc3ccccc3)o2)c(=O)[nH]c1=O | 12.1 (active)
3 | Nc1ccccc1SCc1cc([N+](=O)[O-])cc2c1OCOC2 | 7.8 (active)
4 | CCCCn1c(N)c(N(CC(C)C)C(=O)c2ccc(Br)o2)c(=O)[nH]c1=O | inactive
5 | CCN1C(=NCCc2cccnc2)N[C@@H](c2ccccc2)C(C(=O)OC)=C1C | inactive
6 | COc1ccc(-c2cc(C(=O)N/N=C/c3cccnc3)c3ccccc3n2)c(OC)c1 | inactive
7 | COc1ccccc1CNC(=O)C1CCN(S(=O)(=O)c2ccc3c(c2)OCCO3)CC1 | inactive
8 | CCCCCN(C(=O)CCC(=O)OCCOc1ccc(OC)cc1)c1c(N)n(CCCC)c(=O)[nH]c1=O | inactive
9 | O=S(=O)(O)Oc1c[nH]c2ccccc12 | inactive
10 | CCOC(=O)C1CCN(c2ccc(C(=O)O)cc2[N+](=O)[O-])CC1 | inactive
11 | CN(C)C1=NC[C@H](Cc2ccccc2)N1CCc1ccc(F)cc1 | inactive
12 | Cn1cc[n+](C)c1COc1ccc(C=O)cc1 | inactive
13 | OCc1ccc(-c2ccccc2)c(-c2ccccc2)c1 | inactive
14 | O=C(c1ccccc1F)N(Cc1ccccc1)Cc1ccccc1 | 6.51 (active)
15 | Cc1ccc(N2CC(C(=O)N3CCC4(CC3)CC(=O)c3ccccc3O4)CC2=O)cc1C (configuration not stated) | inactive
16 | CCCCOC(=O)Cn1c(=N)n(CCN(CC)CC)c2ccccc21 | inactive
17 | CC(C)Oc1ccc(S(=O)(=O)N2CCOCC2)cc1NC(=O)C1CSC2(C)CCC(=O)N12 (configuration not stated) | inactive
18 | COc1cc(/C=N/NC(=O)c2cc(-c3ccccc3C)nc3ccccc23)cc(OC)c1O | inactive
19 | Cn1c(=NC(=O)c2ccco2)sc2cccc(F)c21 | inactive
20 | O=C(O)c1ccc2c(=O)n3c(nc2c1)/C(=C/c1ccc(Cl)c([N+](=O)[O-])c1)CC3 | inactive
21 | Cc1c(CCOC(=O)c2cc([N+](=O)[O-])ccc2Cl)sc[n+]1CCCCS(=O)(=O)[O-] | inactive
22 | COc1ccc(/C=C2\SC(=S)N(CCCC(=O)NC3CCCC3)C2=O)cc1OC | inactive
23 | CCCCN(C1CCS(=O)(=O)C1)S(=O)(=O)c1ccc(C(C)C)cc1 (configuration not stated) | inactive

Row | Compound | B-score
24 | Cc1ccc(CNC(=O)c2cc(-c3ccccc3C)n(CC3CC(c4cccc([N+](=O)[O-])c4)=NO3)n2)cc1 (configuration not stated) | inactive
25 | CCn1c(C)cc(=O)cc1-c1ccc(Cl)cc1 | inactive
26 | CN1CCN(C2Cc3ccc(Cl)cc3Sc3ccc(F)cc32)CC1 (configuration not stated) | inactive
27 | CN1CCN(c2nc3c(c(=O)[nH]c(=O)n3C)n2Cc2cccc3ccccc23)CC1 | inactive
28 | COc1ccc(C(=O)C2CCCN(C(=O)c3ccc(OC)o3)C2)c(C)c1 (configuration not stated) | inactive
29 | Nc1nc(SCC(=O)NCCN2CCOCC2)nc2sc3c(c12)CCC3 | inactive
30 | O=[N+]([O-])c1ncc(Br)cc1Nc1ccccc1 | inactive
31 | Cc1cccc(N2CCN(c3ccc(C(N)=O)cc3[N+](=O)[O-])CC2)c1C | inactive
32 | O=C(Nc1ccccc1N1CCCCC1)c1cccc(F)c1 | inactive
33 | Cc1c(CCOC(=O)CC23CC4CC(CC(C)(C4)C2)C3)sc[n+]1Cc1ccc([N+](=O)[O-])cc1 | 8.47 (active)
34 | Cn1c(=NC(=O)CSCC(=O)N2CCCCC2)sc2ccccc21 | inactive
35 | O=C(Nc1ccc(S(=O)(=O)N2CCCCC2)cc1)C1CCN(C(=O)c2ccc(F)cc2)CC1 | inactive
36 | COc1ccccc1C(=O)NC(CCSC)C(=O)N1CCN(C/C=C/c2ccccc2)CC1 (configuration not stated) | inactive
37 | COc1ccc2sc(N(CCCN(C)C)C(=O)c3ccc(S(=O)(=O)N(C)C4CCCCC4)cc3)nc2c1 | inactive
38 | Cc1ccc(S(=O)(=O)N2CCC(C(=O)NCCC3=CCCCC3)CC2)cc1C | inactive
39 | Cc1cc(C)c(S(=O)(=O)n2cc(C(C)C(N)C(=O)O)c3ccccc32)c(C)c1 (configuration not stated) | inactive
40 | Cc1cc(C)cc(NC(=O)COc2coc(CN3CCN(c4ccccc4)CC3)cc2=O)c1 | inactive
41 | C#CCOCCOCCOCCNc1nc(N2CCN(C(=O)CCCCCCCCCCNC(=O)[C@H](CCCCN)n3cc(C)nn3)CC2)nc(N2CCN(C(=O)CCCCCCCCCCNC(=O)[C@H](CO)n3cc(CCCSC)nn3)CC2)n1 | 7.24 (active)
42 | O=C1c2ccccc2C(=O)c2c1cccc2N1CCN(CCO)CC1 | 8.6 (active)
43 | O=C(CCCn1c(SCC(=O)c2ccc(F)cc2)nc2ccccc2c1=O)NCc1ccco1 | inactive
44 | CN(/N=C/c1ccccc1)C(=S)c1ccccc1 | inactive
45 | O=[N+]([O-])c1ccc(N2CCNCC2)cc1NCc1cccnc1 | 6.95 (active)
46 | O=C(c1cc(Cl)cc(Cl)c1)N1CCC(=O)N(C(COCc2ccccc2)Cc2ccccc2)CC1 (configuration not stated) | inactive

Row | Compound | B-score
47 | CCCCCCCNC(=O)C1(CC2CC(c3cccc(Br)c3)=NO2)CCN(C(=O)c2cc(OCC)c(OCC)c(OCC)c2)CC1 (configuration not stated) | inactive
48 | COC(=O)c1cc(OC)c(OC)cc1NC(=O)C1CCCO1 (configuration not stated) | inactive
49 | COc1cccc(N2CC(NC(=O)c3ccc4ccccc4c3)CC2=O)c1 (configuration not stated) | inactive
50 | COc1ccc2c(c1)[C@H]1[C@H](CO2)[C@H](c2ccccc2)[C@]2(C)C(=O)Nc3cc(F)c(F)cc3C(=O)N12 | inactive
51 | Cc1nc2ccccc2c(=O)n1CCCn1ccnc1 | 8.67 (active)
52 | Cc1cccn2c(=O)c3cc(C#N)c(=O)n(CCCN4CCOCC4)c3nc12 | 7.22 (active)
53 | CC(=O)Oc1ccc(-c2nc3c(C)cccc3c(=O)o2)cc1 | inactive
54 | CCCc1cc(=O)oc2c(C)c(OC(C)C(=O)NCC(O)c3ccccc3)ccc12 (configuration not stated) | inactive
55 | COc1ccc(S(=O)(=O)N2CCCCC2)cc1NC(=O)C1CC(=O)N(c2ccc3c(c2)OCCO3)C1 (configuration not stated) | inactive
56 | Cc1ccc(OCC(=O)Oc2ccccc2[N+](=O)[O-])cc1 | inactive
57 | CCCCCCn1cc(C(=O)O)c(=O)c2cc(F)c(N3CCCCC3)cc21 | inactive
58 | O=C(Nc1ccc(C(=O)N2CCOCC2)cc1)Nc1cccc(C(F)(F)F)c1 | inactive
59 | Brc1cnc2ccccc2c1N1CCCCC1 | inactive
60 | CCN1C(=O)[C@H]2[C@@H](c3ccc(SC4CCCCC4)c(OC)c3)N[C@@](Cc3ccccc3)(C(=O)OC)[C@H]2C1=O | inactive
61 | C=CCNc1nnc(C)c2ccccc12 | 7.04 (active)
62 | Cc1nnc(C)c2c(C)n(N)c(C)c12 | 9.77 (active)
63 | Cc1ccc(-n2c(C)cc(/C=N\NC(=O)CC(=O)NC(C)C)c2C)cc1 | 11.1 (active)
64 | O=Cc1ccc(OCc2cn3ccccc3n2)cc1 | 7.07 (active)
65 | CCOC(=O)N1CCN(C(=O)c2ccc(S(=O)(=O)Nc3cccc(C(F)(F)F)c3)cc2)CC1 | inactive
66 | CC1=CC(C)(C)N(C(=O)CSc2nccn2C)c2cc(C)ccc21 | inactive
67 | Cc1noc(C)c1CSCC(=O)Nc1ccc(Br)cc1Cl | inactive

Reference: PubChem BioAssay AID488977 (Johns Hopkins Ion Channel Center, 2010)
